The values that follow come from ChEMBL document CHEMBL4888484, “Replenishing the malaria drug discovery pipeline: Screening and hit evaluation of the MMV Hit Generation Library 1 (HGL1) against asexual blood stage Plasmodium falciparum ,using a nano luciferase reporter read-out” (2022).

By % Inhibition is commonly meant the change of the read-out against control, counted positive when it falls.

SMILES strings stand for the structures. About 540 (0.36%) of roughly 150,000 compounds showed an effect of 50% or more. The entries come from a sample that favours strong results as a whole.

The subject of this assay is Plasmodium falciparum. Description: Primary screen in NF54 nanoGlo assay, in single point, at 2uM, 72h; a lower Z score goes with more inhibition. Format: functional, Erythrocyte. The settings on record: timepoint 72 hour.
`CO[C@@H]1CO[C@H]2[C@@H]1OC[C@@H]2Nc1nccc(-c2ccc3c(c2)OCO3)n1`: the “% Inhibition” value is reported as -2% and the Z score was determined as 0.19.

With `Cc1ncsc1C(=O)N1CCC2(CCCCC2)C1`, the “% Inhibition” value was 37% and the Z score was found to be -5.42.

As for `CC(=O)c1cc(-c2cc(O)cc(CC[C@H]3CCCCN3)c2)ccc1O`, the “% Inhibition” value worked out at 78% and the Z score is -7.86.

As for `COC(=O)[C@H](CS(=O)(=O)Nc1cc(C)n(C)n1)c1ccccc1`, the “% Inhibition” value was 3% and the Z score came to -0.46.

As to `CCn1ccc(C(=O)N2CC(N(Cc3cccnc3)S(C)(=O)=O)C2)n1`, the “% Inhibition” value was found to be -4% and the Z score was 0.78.

Consider `CCc1nnc(CNC(=O)C(=O)c2ccco2)o1`, for which the “% Inhibition” value is recorded as -5% and the Z score amounted to 0.65.

`CCc1onc(C)c1NCc1cnc(C(C)(C)C)s1`: the “% Inhibition” value is 34% and the Z score amounted to 0.74.

Take `CC1(C)COc2ccc(C(=O)N3CC[C@H](O)C3(C)C)cc21`: the “% Inhibition” value was 19% and the Z score was found to be -2.22.

Turning to `CC(C)c1cc(=O)[nH]c(-n2nc(C3CC3)cc2NC(=O)c2ccc(F)c(F)c2)n1`, the “% Inhibition” value was 5% and the Z score turned out to be -0.72.

On to `CCOc1ccc(Nc2c3ccccc3nc3ccccc23)cc1`, for which the “% Inhibition” value is listed as 81% and the Z score was -10.53.

Regarding `CCCCc1ccc(-n2c(NS(=O)(=O)c3ccc(Cl)cc3)c(S(=O)(=O)c3ccc(C)cc3)c3nc4ccccc4nc32)cc1`, the “% Inhibition” value is on record as 4% and the Z score is listed as -0.41.

`COc1c2c(cc3c1[C@@H](C#CCOc1ccccc1)[N+](C)(C)CC3)OCO2`: the “% Inhibition” value stood at 64% and the Z score was -13.6.

Regarding `CCOC1CC(NCc2c[nH]nc2-c2cccnc2)C12CCC2` (stereo unspecified), the “% Inhibition” value is -10% and the Z score is listed as 1.18.

Consider `CC(=O)c1cccc(NC(=O)N2CCCCCCC2)c1`, for which the “% Inhibition” value was 2% and the Z score is recorded as -0.33.

In the case of `COCC(C)(C)c1noc(-c2ccc(C(F)(F)F)c(=O)[nH]2)n1`, the “% Inhibition” value worked out at -6% and the Z score is reported as 0.62.

`O=C(NCc1ccc(Br)cc1)NC1CC2OCCCC12` (stereo unspecified): the “% Inhibition” value is given as -11% and the Z score is given as 1.4.

With `CC(C)(C)c1cc(CN2CCN(S(N)(=O)=O)CC2)n[nH]1`, the “% Inhibition” value was 72% and the Z score came out at -0.86.

`COc1ccc(Br)cc1NC(=O)N(C)CCCn1ccnc1`: the “% Inhibition” value turned out to be 8% and the Z score is on record as -0.86.

For `O=C(CNC(=O)c1cnccn1)NCCc1c[nH]c2ccc(F)cc12`, the “% Inhibition” value was determined as -5% and the Z score is reported as 0.67.

Take `N#Cc1nc2c(C#N)c(N)n(CCc3ccccc3)c2nc1C#N`: the “% Inhibition” value is 88% and the Z score is reported as -11.87.

In the case of `Cc1onc(-c2ccccc2Cl)c1C(=O)NCC1(c2ccc(F)cc2)CCOCC1`, the “% Inhibition” value is -13% and the Z score amounted to 2.28.

Consider `COc1cccc(S(=O)(=O)N2CCC(OCCOCc3ccccc3)CC2)c1`, for which the “% Inhibition” value is 40% and the Z score turned out to be -0.89.

In the case of `CC1(CO)CCCC1NCC(C)(O)C(F)(F)F` (stereo unspecified), the “% Inhibition” value is 33% and the Z score is recorded as -3.73.

`O=c1c2ccccc2nc(Cc2ccccc2)n1Nc1ccccc1`: the “% Inhibition” value is -13% and the Z score is listed as 1.76.

On to `COCC(=O)N[C@H]1CO[C@H]2[C@@H]1OC[C@@H]2Nc1nccc(-c2cccc(C#N)c2)n1`, for which the “% Inhibition” value is given as 50% and the Z score is -0.95.

Take `Cc1cccc(C)c1OCC(=O)Nc1ccc(-c2nc3cc4ccccc4cc3[nH]2)cc1`: the “% Inhibition” value is reported as 49% and the Z score stood at -5.57.

For the molecule `Cc1ccc(NC(=O)c2c(C)nc3sc(C(=O)NCc4ccccc4)c(N)c3c2-c2cccs2)c(C)c1`, the “% Inhibition” value turned out to be 61% and the Z score amounted to -9.57.

For the molecule `NC(=O)c1ncc(Br)cc1N1CCC[C@H](F)C1`, the “% Inhibition” value is -6% and the Z score was determined as 0.95.

Consider `CNC(=O)[C@H]1CCN(c2ncc(F)c(OC)n2)C1`, for which the “% Inhibition” value stood at -10% and the Z score is reported as 1.93.

`Cc1cc(NC(=O)c2ccc3c(c2)C(=O)N(C[C@H]2CCCO2)C3=O)no1`: the “% Inhibition” value is on record as -8% and the Z score is 1.45.

Turning to `CN(CC(=O)NCc1cccs1)c1nnc(N2CCCC2=O)s1`, the “% Inhibition” value is recorded as -2% and the Z score stood at 0.36.

As to `CCn1cc(C(=O)O)c(=O)c2cc(F)c(N3CCN(S(=O)(=O)c4ccccc4)CC3)cc21`, the “% Inhibition” value is 34% and the Z score came to 0.66.

Turning to `Cc1[nH]c2ncnc(NC(=O)c3cccc(S(=O)(=O)NC4CC4)c3)c2c1C`, the “% Inhibition” value is recorded as -21% and the Z score is recorded as 3.01.

Take `CCC(C)NCC(O)Cn1c(-c2ccccc2)c(-c2ccccc2)c2cc(C)ccc21` (stereo unspecified): the “% Inhibition” value is 93% and the Z score is listed as -10.06.

Consider `CN1C[C@]2(CCCN(Cc3ccc(OCC(=O)c4ccccc4)cc3)C2)CCC1=O`, for which the “% Inhibition” value is -5% and the Z score is on record as 0.67.

As to `COC1CCCC(CC(=O)NC2CC(=O)N(C)C2)C1` (stereo unspecified), the “% Inhibition” value stood at 2% and the Z score is -0.4.

`COc1cc2c(N3CCC([C@H](O)C(=O)NC4CC4)CC3)ccnc2cc1F`: the “% Inhibition” value stood at -6% and the Z score was found to be 0.61.

Take `COc1nc(N[C@H]2CCCN(C)C2)ncc1F`: the “% Inhibition” value was 3% and the Z score is reported as -0.5.

Regarding `COc1cccc(Cl)c1CN[C@H]1CCCc2occc21`, the “% Inhibition” value turned out to be -24% and the Z score is 2.8.

For `Cc1nn(-c2nc3ccccc3s2)c(O)c1C(c1ccc(Cl)c(Cl)c1)c1c(C)nn(-c2nc3ccccc3s2)c1O`, the “% Inhibition” value is -10% and the Z score came out at 0.88.

`Cc1sc2nc(-c3ccccn3)nc(NCC(=O)N3CCC(O)CC3)c2c1-c1ccccc1`: the “% Inhibition” value is on record as 25% and the Z score is reported as -2.12.

Turning to `c1ccc([C@@H]2CN(C3CC3)CC3(CCN(Cc4ccccn4)CC3)C2)cc1`, the “% Inhibition” value is given as -10% and the Z score was 1.74.

`COc1cccc(OC2CN(C[C@H]3COc4ccccc4O3)C2)c1`: the “% Inhibition” value is on record as 3% and the Z score was determined as -0.59.

Regarding `CC1CC(C(=O)Nc2[nH]c(=O)ncc2F)CC(C)(C)C1` (stereo unspecified), the “% Inhibition” value is 92% and the Z score was -13.24.

Regarding `CCc1cccc2c(C3=CCN(C(=O)Nc4cn[nH]c4)CC3)c[nH]c12`, the “% Inhibition” value is reported as -8% and the Z score was 1.44.

Regarding `Cc1cccc(OC2CN([C@@H](C)CCN(C)C)C2)c1`, the “% Inhibition” value is recorded as -19% and the Z score was 2.04.

`COc1ccc(N2CCN(C(=O)c3ccn4c(-c5ccccc5)nnc4c3)CC2)cc1`: the “% Inhibition” value came to -3% and the Z score is listed as 0.29.

Take `Cc1ccc(C(=O)N2CCCC(C(=O)N3CCCC(c4nnc5ccccn45)C3)C2)cc1` (stereo unspecified): the “% Inhibition” value is listed as -7% and the Z score was 1.13.

Regarding `CCOC1CC(N(C)S(=O)(=O)c2cnc(C)s2)C12CCC2` (stereo unspecified), the “% Inhibition” value is reported as -5% and the Z score was found to be 0.63.

On to `Cc1nn(C)c(Cl)c1NC(=O)OCc1ccc(F)cc1`, for which the “% Inhibition” value was found to be 54% and the Z score was found to be -1.24.

`Cc1nn(-c2ccc(Br)cc2)c(NC(=O)N(C)[C@@H](C)c2ccccc2F)c1C`: the “% Inhibition” value is on record as 2% and the Z score is given as -0.23.

`CCNC(=O)N[C@H]1CCN(C2CCCCCC2)C1`: the “% Inhibition” value is listed as 1% and the Z score is listed as -0.09.

As for `Cc1cccc(CNC(=O)[C@H]2CCN(c3cn[nH]c(=O)c3)C2)c1`, the “% Inhibition” value is recorded as -12% and the Z score is on record as 1.58.
